An excerpt weighted towards active compounds, which were near 2.3% of everything screened.
YB-1 expression = YB-1 expression inhibition | U2OS, qRT-PCR YB-1 vs CDIP delta delta Cp, 16 h; active compounds read high; zero = DMSO, each unit about twofold | delta delta Cp (YB-1 minus CDIP) (concentration not given with the values) | 0.37% of 30,000 active;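 active = delta delta Cp rounded down to an integer at or above 3, about 3 SD of DMSO wells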;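 note: higher means less YB-1 transcript or more CDIP transcript relative to DMSO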
ROS inducer = cancer cell ROS induction; U2OS ROS induction, H2DCF-DA fluorescence; ROS induction (% of piperlongumine), % at 10 µM; 2% of 46,000 active; AID 624156; in the data active = ROS induction above about 79%, passing the limit was not always enough
A number is an active result; – = inactive; · = no result shown.

SMILES	YB-1 expression	ROS inducer
CC(C)C(=O)NCCSc1c(-c2ccccc2)[nH]c2ccccc12	·	–
O=C1C=CC(O)(/C=C/C(=O)OC[C@H]2O[C@@H](Oc3ccc(O)cc3)[C@H](O)[C@@H](OC(=O)/C=C/C3(O)C=CC(=O)C=C3)[C@@H]2O)C=C1	–	127
CC(C)CCNc1cc(C(C)C)c(C#N)c2nc3ccccc3n12	·	197.4
C[C@H](CO)N1C[C@H](C)[C@H](CN(C)Cc2ccc(Oc3ccccc3)cc2)Oc2ccc(NC(=O)Cc3ccccc3)cc2C1=O	–	–
Cc1cc(C)n2nc(SCCC(=O)NCc3c(F)cc(F)cc3F)nc2n1	·	–
O=C(CCCn1sc2ccccc2c1=O)N1CCc2ccccc21	·	–
CC(=O)[C@H]1CCC2[C@@H]3CCC4=CC(=O)CC[C@]4(C)C3CC[C@@]21C (some centres not stated)	–	–
C=CCNC(=O)[C@@H]1[C@H]2C(=O)O[C@H](c3ccccc3)[C@H](c3ccccc3)N2[C@H](c2ccc(OCCO)cc2)[C@@]12C(=O)N(C(=O)OCCOC)c1ccc(C#Cc3ccc(OC)cc3)cc12	–	–
COc1ccc(C2C3=C(CCCC3=O)N=C3c4ccccc4C(=O)C32)cc1 (configuration not stated)	·	–
O=C(CSc1nc2c(sc3ccccc32)c(=O)n1CC1CCCO1)c1ccccc1 (configuration not stated)	·	111.5
Cc1noc(C)c1NC(=O)Nc1cccc2c1O[C@H](CN(C)S(C)(=O)=O)[C@@H](C)CN([C@H](C)CO)C2=O	–	–
CCCCn1c(SCC(=O)NC2CCCC2)nc2c(sc3ccccc32)c1=O	·	–
Cc1oc(-c2cccc(Cl)c2)nc1CS(=O)(=O)CC(=O)NCc1ccccc1	·	–
C[C@H]1CN([C@@H](C)CO)C(=O)Cc2cc(NC(=O)CCCN(C)C)ccc2O[C@@H]1CN(C)CC1CCCCC1	–	–
C=CCNC(=O)[C@@H]1[C@H]2C(=O)O[C@H](c3ccccc3)[C@H](c3ccccc3)N2[C@H](c2ccc(OCCO)cc2)[C@@]12C(=O)N(C(=O)OCCOC)c1ccc(C#CCC(C(=O)OC)C(=O)OC)cc12	–	132.2
C[C@H]1CN([C@@H](C)CO)C(=O)Cc2cc(NC(=O)CCC(F)(F)F)ccc2O[C@H]1CN(C)CC1CCCCC1	–	99
CC(C)NC(=O)N(C)C[C@H]1Oc2c(NS(=O)(=O)c3cn(C)cn3)cccc2C(=O)N([C@H](C)CO)C[C@H]1C	12	–
C=CCNC(=O)[C@H]1[C@@H]2C(=O)O[C@@H](c3ccccc3)[C@@H](c3ccccc3)N2[C@@H](c2ccc(OCCO)cc2)[C@]12C(=O)N(C(=O)OCCOC)c1ccc(C#CCC(C(=O)OC)C(=O)OC)cc12	–	156.5
CC1CCCN(S(=O)(=O)c2ccc3[nH]c(=O)cc(C(=O)NC(C)CCc4ccccc4)c3c2)C1 (configuration not stated)	·	–
CCOC(=O)C(C)Oc1ccc2c(-c3ccccc3)cc(=O)oc2c1 (configuration not stated)	–	107
C[C@H](CO)N1C[C@H](C)[C@H](CN(C)CC2CCCCC2)Oc2ccc(NC(=O)CCCN(C)C)cc2C1=O	18	–
C[C@@H]1CN([C@@H](C)CO)C(=O)c2cccc(NC(=O)Nc3ccc(F)cc3)c2O[C@@H]1CN(C)S(C)(=O)=O	–	90
C[C@H](CO)N1C[C@H](C)[C@H](CN(C)Cc2ccc(-c3ccccc3)cc2)Oc2ccc(NC(=O)Cc3ccccc3)cc2CC1=O	–	–
O=C(c1ccco1)N(Cc1ccco1)c1ccc(O)cc1	·	–
CC1=CCC2C(=O)N(c3ccc(C(=O)Nc4ccccc4)cc3)C(=O)C2C1 (configuration not stated)	·	–
SMILES	YB-1 expression	ROS inducer
CC(C)NC(=O)N(C)C[C@@H]1Oc2c(NC(=O)c3ccncc3)cccc2C(=O)N([C@@H](C)CO)C[C@H]1C	–	101
Cn1c(SCc2cc(F)cc(F)c2)nnc1-c1ccc2nonc2c1	·	–
COCCOC(=O)N1C(=O)[C@@]2(c3cc(C#CCC(C(=O)OC)C(=O)OC)ccc31)[C@H](C(=O)NC[C@H](O)c1ccccc1)[C@H]1C(=O)O[C@H](c3ccccc3)[C@H](c3ccccc3)N1[C@@H]2c1ccc(O)cc1	–	–
O=C1O[C@H](c2ccccc2)[C@H](c2ccccc2)N2[C@H]1[C@@H](C(=O)N1CCN(c3ncccn3)CC1)[C@]1(C(=O)Nc3ccc(C#CC4(O)CCCCCC4)cc31)[C@H]2c1ccccc1OCCO	–	146.7
Cc1ccc(CSCCC(=O)N2CCN(c3cccc(C)c3C)CC2)cc1	·	–
O=C1C2ON(c3ccc(Cl)cc3)C(c3ccc(F)cc3)C2C(=O)N1Cc1ccccc1 (configuration not stated)	·	–
C[C@@H]1CCCCO[C@@H](CN(C)C(=O)Nc2ccccc2)[C@@H](C)CN([C@H](C)CO)C(=O)c2cc(NC(=O)CCC(F)(F)F)ccc2O1	–	95
Cc1cc(C(=O)Nc2cccc3c2O[C@@H](CN(C)S(=O)(=O)c2cccs2)[C@@H](C)CN([C@@H](C)CO)C3=O)n(C)n1	–	–
O=C(CCCn1sc2ccccc2c1=O)NCCc1ccccc1	·	–
Cc1cccc(OCC(=O)Nc2c(C(=O)Nc3cccc(F)c3)oc3ccccc23)c1	·	–
CC(C)CN(CC(C)C)S(=O)(=O)N1CCC(C(=O)N2CCOCC2)CC1	·	–
C[C@@H]1CCCCO[C@H](CN(C)Cc2ccccc2)[C@@H](C)CN([C@H](C)CO)C(=O)c2cc(NC(=O)Nc3ccc(C(F)(F)F)cc3)ccc2O1	–	–
Cc1nn2c3ccccc3n(C)c2c1C(=S)Nc1ccccc1	·	–
C[C@@H]1O[C@@H](Oc2cc(O)c3c(=O)c(-c4ccc(O)cc4)coc3c2)[C@H](O)[C@H](O)[C@H]1O	3.9	–
FC(F)(F)c1ccc(NC(=S)N2CCn3cccc3C2c2cccs2)cc1 (configuration not stated)	·	–
CCOC(=O)c1sc(C)c2c(=O)n(Cc3ccccc3)c(C)nc12	·	–
O=C1CC(c2ccccc2Cl)Cc2c1cnn2-c1nc2ccccc2s1 (configuration not stated)	·	–
O=c1oc2ccccc2c2c1nc(C(F)(F)F)n2-c1ccccc1	·	–
CCc1ccc(NC(=O)C(CC)Sc2nc3nccnc3c(=O)n2CCc2ccccc2)cc1 (configuration not stated)	·	–
CC(=O)[C@@]1(O)CCC2C3CCC4=CC(=O)CC[C@]4(C)C3CC[C@@]21C (some centres not stated)	–	155.0
C[C@@H]1CN([C@H](C)CO)C(=O)Cc2cc(NC(=O)Cc3ccccc3)ccc2O[C@@H]1CN(C)Cc1ccc(-c2ccccc2)cc1	–	203
COCCOC(=O)N1C(=O)[C@@]2(c3ccccc31)[C@H](C(N)=O)[C@H]1C(=O)O[C@H](c3ccccc3)[C@H](c3ccccc3)N1[C@@H]2c1ccc(O)cc1	–	–
CCOc1cc(/C=C2/SC(=N)N(c3nccs3)C2=O)ccc1OCCN1CCOCC1	–	96
COc1cccc(NC(=O)CSC2=Nc3ccccc3C3=NC(C(C)C)C(=O)N23)c1 (configuration not stated)	·	–
C[C@H]1CN([C@@H](C)CO)C(=O)c2cc(NC(=O)Cc3ccccc3)ccc2O[C@@H]1CN(C)Cc1ccc(-c2ccccc2)cc1	–	177
COc1ccc(NC(=O)Nc2cccc3c2O[C@@H](CN(C)S(C)(=O)=O)[C@H](C)CN([C@@H](C)CO)C3=O)cc1	–	111

Compound activity: PubChem, Broad Institute
